SSB-PriA inh – inhibitors of Klebsiella pneumoniae PriA binding to SSB C-terminal tail, primary screen, biochemical, AlphaScreen | 430,000 tested, 0.6% active | PriA–SSB C-terminal tail interaction (Klebsiella pneumoniae) | AlphaScreen SSBct-PriA binding, biotinylated peptide | inhibition, % at 33 µM; in the data active = inhibition mostly above about 37%, no sharp cut-off; inactive = mostly below about 20%;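 also: plate controls were negative control peptide for no effect and reference peptide for full effect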
Vc quorum ag – inducers of Vibrio cholerae quorum light production without autoinducers, primary screen, BH1578 luxS cqsA deficient, single point. V. cholerae BH1578 lux reporter, luminescence, 6 h. activation, % at 18.7 µM. 350,000 tested, 0.16% active; in the data active = activation mostly above about 9.7%, no sharp cut-off
CCHF vOTU inh – CCHFV vOTU protease inhibitors, primary screen, biochemical, Pep-AMC substrate, fluorescence | 370,000 tested, 0.55% active | inhibition, % at 11.5 µM | AID 651958, 2012; in the data active = inhibition above about 30%; also: 0% = vehicle wells with enzyme and 100% = no enzyme wells
PrPC surface inh – inhibitors of human cell surface prion protein PrPC, primary screen, cell-based, TR-FRET. 370,000 tested, 0.43% active. inhibition, % at 13.8 µM. AID 720596, 2013. TR-FRET read-out; in the data active = inhibition above about 24%; also: 0% = median of the test wells and 100% = reference compound wells
TcdB inh – TcdB glycohydrolase inhibitors, primary screen, biochemical, single point, plate reader; Toxin B (Clostridioides difficile), P18177; TcdB glycohydrolase enzymatic assay; inhibition, % at 9.99 µM; 350,000 tested, 0.24% active; in the data active = inhibition above about 10%
VHR inh abs – VHR1 phosphatase inhibitors, primary screen, biochemical, absorbance, uHTS; 290,000 tested, 0.52% active; inhibition, % at 13.3 µM; AID 1654, 2009; recombinant VHR phosphatase, pNPP absorbance; in the data active = inhibition above about 50%
Target sequence (P51452 whole entry, looked up): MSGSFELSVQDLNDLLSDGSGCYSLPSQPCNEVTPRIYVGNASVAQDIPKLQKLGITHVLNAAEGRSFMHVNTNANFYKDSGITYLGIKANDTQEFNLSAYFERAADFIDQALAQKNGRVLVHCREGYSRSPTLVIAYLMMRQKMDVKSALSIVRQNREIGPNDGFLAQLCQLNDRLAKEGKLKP
An asterisk follows results filed as active; i = inactive; . = no result given; ! = a repeat was not active. In the library only some 1.5% were active in any assay of this set; here they are far more common.

SMILES | SSB-PriA inh | Vc quorum ag | CCHF vOTU inh | PrPC surface inh | TcdB inh | VHR inh abs
CCCCn1c(N)c(N(CC)C(=O)c2ccncc2)c(=O)[nH]c1=O | -3.1 | 0.9 | -2.5 | -5.4 | 0.6 | .
O=c1cc(-c2ccc(F)cc2)nc[nH]1 | -8.0 | . | . | . | . | .
CCNC(=O)c1nsc(C(=O)NCc2ccc3c(c2)OCO3)c1N | -8.0 | . | . | . | . | .
CCn1c(C)nc2cc(C(=O)NN=Cc3ccc(O)cc3)ccc21 | -11.2 | . | . | . | . | .
O=C(COc1cccc(F)c1)Nc1nc(-c2ccccn2)cs1 | . | 4.0 | 11.4 | 0.0 | -7.8 | .
NC(=O)CC(NC(=O)c1ccccc1)c1ccc(NCCc2ccc(F)cc2)c([N+](=O)[O-])c1 (stereo not drawn) | -13.6 | 1.2 | -0.6 | 9.7 | 10.1* | 23.1
O=C(CN1CC(=O)Oc2ccccc21)OCC(=O)c1cccc(Br)c1 | 77.2* | -0.2 | . | . | . | 3.8
CCOC(=O)C1=C(C)Nc2nnnn2C1c1ccc(OC)c(Br)c1 (stereo not drawn) | -2.4 | -0.1 | 0.7 | -1.3 | 12.1* | 25.2
Cc1cccc(C(=O)NC(C)C(=O)Nc2nc(-c3ccccn3)cs2)c1 (stereo not drawn) | 100.0* | . | . | . | . | .
COc1cccc(C(=O)NC(C)C(c2cccs2)N2CCOCC2)c1 (stereo not drawn) | -4.9 | -0.6 | 4.6 | -1.5 | 0.4 | 53.3*
COc1ccc(-c2noc(-c3ccccc3F)n2)cc1 | 104.2* | -0.2 | 9.9 | -3.5 | 0.5 | 10.7
O=C(Nc1ccccn1)c1ccc(Br)s1 | -17.4 | 0.9 | 1.2 | 19.6 | 0.6 | 55.0*
CC[C@@H](C(=O)NC1CCN(CCOC)CC1)c1ccccc1 | -12.0 | . | . | . | . | .
CCOC(=O)c1c(NC(=O)c2ccc([N+](=O)[O-])o2)sc2c1CCN(C(C)=O)C2 | -2.0 | . | . | . | . | .
Cc1cc2cc3c(cc2nc1SCC(=O)N1CCCC1)OCCO3 | -1.9 | 1.2 | 0.0 | -4.0 | 2.3 | 52.9*
Cc1ccc(Cl)cc1NC1=CC(=NS(=O)(=O)c2cccs2)c2ccccc2C1=O | 60.5 | . | . | . | . | .
CC(C)(C)c1ccc(C(=O)N2CCCCCC2)cc1 | -4.0 | . | . | . | . | .
CCCCOc1ccc(NC(=O)Nc2nnc(C)s2)cc1 | -3.3 | -0.7 | -7.2 | 3.2 | -0.8 | 57.3*
Cn1c2ccccc2c(=O)c2ccc(C#Cc3ccccn3)cc21 | -4.1 | . | -12.6 | -2.2 | -0.6 | 70.9
Nc1ncnc2[nH]c(=S)[nH]c12 | 1.5 | -1.7 | -10.7 | 1.8 | 14.7* | .
COc1ccc(C(=O)OCC(=O)NC2CC2)cc1 | . | 0.2 | -10.2 | -8.9 | 1.2 | .
Nc1ccc(N=Nc2ccc(N)cc2)cc1 | 14.7 | -0.2 | 15.5 | -19.4 | -2.7 | 19.0
Cc1ccc(NC(=O)NCCn2ccnc2-c2ncccn2)cc1C | 97.0* | . | . | . | . | .
O=[N+]([O-])c1ccc(N2C(=S)N(c3ccc(F)cc3)C3CS(=O)(=O)CC32)cc1 (stereo not drawn) | 6.0 | . | . | . | . | .
COc1nn(C)cc1C(=O)NC[C@H](OC)c1ccccc1C | -3.0 | . | . | . | . | .
SMILES | SSB-PriA inh | Vc quorum ag | CCHF vOTU inh | PrPC surface inh | TcdB inh | VHR inh abs
Cc1ccc(S(=O)(=O)Nc2ccc3c(c2)CCC(=O)N3Cc2ccccc2)cc1Cl | 13.0 | . | . | . | . | .
CSCC[C@](C)(O)CNC(=O)Nc1ccc(C(F)(F)F)cc1 | -5.0 | . | . | . | . | .
CCCCCCCN1C(N(C)C)=NC[C@@H]1Cc1ccccc1 | 0.2 | 0.6 | 5.3 | 6.4 | 13.2* | .
COc1ccccc1/C=C/CN1CCC(n2nccc2NC(=O)CCc2ccccc2)CC1 | 101.5* | -0.3 | -6.1 | -0.6 | 0.1 | -2.2
CC(C)c1ccc2nc(NC(=O)c3ccc(S(=O)(=O)N4CCCC4)cc3)sc2c1 | 1.0 | . | . | . | . | .
S=C(Nc1ccccc1)Nc1ccccn1 | . | i | -13.0 | 1.4 | 1.4 | .
CCSc1ccc(C(=O)Nc2nccs2)cc1 | 64.0* | . | . | . | . | .
CCCCCc1cc(=O)oc2c(C(CCN3CCCC3)c3ccc(N(C)C)cc3)c(OC)cc(OC)c12 (stereo not drawn) | 49.6* | i | 8.1 | -10.6 | -8.3 | -11.7
CCOC(=O)/C(C#N)=C\N(C)C | -17.8 | -0.4 | 5.7 | -1.3 | . | 56.7*
CCc1ccc(S(=O)(=O)N=C2C=C(Nc3ccc(O)cc3)C(=O)c3ccccc32)cc1 | 95.0* | . | . | . | . | .
Cn1ccnc1S(=O)(=O)C1CCN(C(=O)c2csc(-c3ccccc3)n2)CC1 | -4.0 | . | . | . | . | .
Cc1ccc(N(C)S(=O)(=O)c2c(C)[nH]c(C)c2C(=O)N2CCCC2)cc1 | -8.5 | -0.6 | -6.5 | -0.9 | 0.9 | -14.6
C=CC[C@H](CC(=O)N(CCO)Cc1ccccc1)C(=O)N[C@@H](COC(=O)[C@H](CC=C)CC(=O)OC(C)(C)C)Cc1c[nH]c2ccccc12 | 11.1 | -0.3 | 17.3 | -3.4 | -3.0 | .
CCOc1ccc(NC(=O)c2cccs2)c([N+](=O)[O-])c1 | -2.2 | i | -1.0 | -16.5 | . | 21.9
CC(=O)C(=NNc1ccccc1[N+](=O)[O-])N1CCCc2ccccc21 | 56.5* | . | . | . | . | .
COc1ccc(C(O)=C2C(=O)C(=O)N(CCN(C)C)C2c2cccnc2)cc1C (stereo not drawn) | -18.4 | . | . | . | . | .
COC(=O)c1ccc(NC(=O)CN(C)c2nc3c(OC)cccc3s2)cc1 | -8.0 | . | . | . | . | .
COc1ccccc1C1NC(=O)NC(C)=C1C(=O)OC1CCCCC1 (stereo not drawn) | 1.1 | . | -1.7 | -8.5 | 10.5* | -1.0
CCOc1ccc(OCCNC(=O)c2ccc(Cl)c(Cl)c2)cc1 | -23.0 | . | . | . | . | .
COC(=O)c1ccc(C)c(-n2c(N)c(C(=O)NCc3ccccc3)sc2=S)c1 | 23.0 | . | . | . | . | .
CSC(=NS(=O)(=O)c1cccs1)Nc1ccc(Br)cc1F | -0.3 | . | . | . | . | .
C/C(=N\NC(=O)CN1CCCCC1)c1ccccc1O | . | -1.2 | -9.7 | 8.5 | 5.2 | 53.0*
O=C(C1CC1)N1CCC(c2nnc(C(F)(F)F)o2)CC1 | -7.0 | . | . | . | . | .
Cc1ccc(SCC(=O)OCC(=O)NC(C)c2ccc(Br)cc2)cc1 (stereo not drawn) | -22.9 | i | 14.9 | -3.5 | -1.4 | 56.7*
Nc1ccccc1Nc1c(F)c(F)nc(F)c1Cl | 38.5* | i | 4.5 | -0.4 | 0.9 | -25.9
O=C(NN=CC1C(=O)NC(=S)N(c2ccccc2)C1=O)c1cc(Br)c(O)c(Br)c1 (stereo not drawn) | 61.8* | . | . | . | . | .
O=C(O)c1ccc2c(c1)N(Cc1cccc(F)c1)C(=O)CS2 | -6.2 | -0.1 | 2.5 | 2.2 | 20.7* | -24.4
Cc1cc(CCNC(=O)CCSc2ccccc2)on1 | -10.0 | . | . | . | . | .
O=C(Nc1nnc(Cc2cccs2)o1)c1cccs1 | 29.0 | . | . | . | . | .
O=C(NCc1ccccn1)C1CCCN(S(=O)(=O)c2ccccc2)C1 (stereo not drawn) | -1.9 | i | -10.9 | -2.5 | . | -5.0

Source: PubChem BioAssay (several laboratories)
